Results reported in PubChem BioAssay AID651724 (National Center for Advancing Translational Sciences (NCATS), 2012).
In all, about 340,000 compounds went through this assay and about 1,700 (0.5%) were called active. Roughly 2% stayed inconclusive and do not appear here. This is one part of a sample in which actives are shown more often than they occur. Values without a mark were called inactive. Cut-off read from the data, not from the text of the source: active = activity change below about -65%; inconclusive = mostly about -30% to -63%; inactive = weaker than that.

The compounds below were run on CtBP / adenovirus E1A interaction (AlphaScreen) (assay: qHTS Assay for Inhibitors of the CtBP/E1A Interaction). Conditions: AlphaScreen GST-E1A/His-CtBP binding, 1536-well; active compounds read low.
How it was run: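 Steps: dispense buffer (Tris pH 8.0, NaCl 300 mM, TCEP 1 mM, BSA, Tween 20); add 5X protein mix (GST-E1A, His-CtBP, 125 nM each); pin 23 nL compound; 2 h at 37 °C, dark; add 5X beads (50 ug/mL); 1 h; read.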
% is set by controls: 0 for no effect and ±100 for the full control effect.

| Compound | activity change |
| --- | --- |
| CC(C)N=C1CCCC1C(=S)SSC(=S)C1CCCC1=NC(C)C (stereo not given) | -5.04% |
| COc1ccc(CCCNC(=O)C2Cc3c(-c4cccc(C(N)=O)c4)ccnc3O2)cc1 (stereo not given) | -0.248% |
| CCC(CC)C(C(=O)NC1CCCC1)N1CCN(c2cc(C)nc3ccccc23)CC1 (stereo not given) | 3.39% |
| Cc1ccc(S(=O)(=O)n2oc(=O)c(C3CCCCC3)c2N)cc1 | -69.5% (active) |
| COc1ccc(-c2cnc3c(c2)C(=O)N([C@H](C)CO)C[C@@H](C)[C@H](CN(C)Cc2ccccc2)O3)cc1 | -12.8% |
| COc1ccc(Br)cc1/C=N/Nc1ccc(Cl)c(C(=O)O)c1 | -2.31% |
| Cc1cc(Cl)ccc1-c1nc(NCCN(C)C)nc2ccsc12 | -3.67% |
| Cc1ccc(/C=N/NC(=O)CSc2nc3ccccc3o2)cc1 | -93.4% (active) |
| CCOc1cc(/C=N/n2cnnc2)c(Br)cc1O | -6.92% |
| COc1ccc(NC(=O)CCCNC(=O)Cn2cnc3sc4c(c3c2=O)CCCC4)cc1OC | 20.4% |
| CNc1cncc(-c2ccc(NS(C)(=O)=O)cc2)n1 | 0.0496% |
| O=C(Nc1ccc(Cl)cc1)C1Cc2c(-c3ccc4c(c3)OCO4)ccnc2O1 (stereo not given) | -5.12% |
| O=C(Nc1ccc(Cl)c(C(F)(F)F)c1)C1Cc2c(-c3ccccc3Oc3ccccc3)ccnc2O1 (stereo not given) | -3.42% |
| C/C(CC(=O)Nc1ccc(N(C)C)cc1)=N\NC(=O)c1ccccc1F | -8.83% |
| Oc1c(CN2CCN(c3ccc(F)cc3)CC2)cc(Cl)c2cccnc12 | -85.8% (active) |
| Cc1cc(=O)oc2c(C)c(OCC(=O)NCCN3CCOCC3)ccc12 | 0.132% |
| CCOc1ccc(CCN2C(=S)N([C@@H](CC(C)C)CN3CCC[C@@H]3CN3C(=S)NC[C@@H]3Cc3ccc(O)cc3)C[C@@H]2CC(C)C)cc1 | -10.9% |
| O=S(=O)(NCCOc1cccc2cccnc12)c1ccc(F)cc1 | 6.61% |
| COc1ccc(/C=N/Nc2ncnc3sc4c(c23)CCCC4)cc1O | -87.1% (active) |
| O=C(NCc1ccc(F)cc1)c1cc(C2CCCCN2C(=O)c2cccs2)on1 (stereo not given) | 4.5% |
